PubChem BioAssay AID463173 (ICCB-Longwood Screening Facility, Harvard Medical School, 2010)
The campaign covered roughly 52,000 compounds. About 4,300 (8.3%) were called active. The sample holds actives, similar compounds and a random draw of the others, so the mix is not that of the screen. Values without a mark were called inactive. Cut-off read from the data, not from the text of the source: active = survival mostly below about 52% (no sharp cut-off); inactive = mostly above about 56%.

system: DeltatarO mutant; test: growth inhibition of S. aureus wild type versus tarO mutant, primary screen, teichoic acid synthesis inhibitors, RN4220, OD600 (AID 463173); conditions: OD600, 18 h, active compounds read low, screened at 18.75 µg/mL (by protocol)

Row | SMILES | survival
1 | Cc1ccc(-c2nnc(SCc3ccccc3C)o2)cc1 | -5% (active)
2 | CCN(c1ccccc1)S(=O)(=O)c1ccc(NC(=O)c2cc(=O)c3ccccc3o2)cc1 | 63%
3 | O=C(Nc1ccc(C(F)(F)F)cc1)c1cc(S(=O)(=O)NC2CCCCCC2)ccc1F | 25% (active)
4 | CCCN1CC=C2C(C#N)=C(N)C(C#N)(C#N)C(c3cccc(OC)c3)C2C1 (centres undefined) | 95%
5 | CNC(=O)c1c(-c2ccccc2)oc2ccc(OC)cc12 | 90%
6 | COc1ccc(N2CCN(C(=O)Nc3cn(CC(C)C)c(=O)c4ccccc34)CC2)cc1 | 83%
7 | COc1ccc(-n2c(-c3cccc(F)c3)nc3c(cnn3-c3ccc(C)cc3)c2=O)cc1 | 96%
8 | Cc1ccc(-n2c(SCC(=O)Nc3ccc4c(c3)OCO4)nc3c([nH]c4ccccc43)c2=O)cc1 | 128%
9 | Cc1nn(C(=O)c2ccccc2)c(C)c1Sc1ccc(Cl)cc1 | 10% (active)
10 | Cc1cc(NS(=O)(=O)c2ccc(NC(=O)COc3ccc(Cl)cc3)cc2)nc(C)n1 | 54%
11 | CCOc1ccc(C2N3CC4(C(C)C)CN2CC(C(C)C)(C3)C4=O)cc1OC (centres undefined) | 91%
12 | CCOc1ccc(-c2nc(-c3ccccc3)c(-c3ccccc3)[nH]2)cc1OCC | 142%
13 | CC(C)C(c1nnnn1C(C)(C)C)N(Cc1cc2cc3c(cc2[nH]c1=O)OCCO3)C1CCCCC1 (centres undefined) | 109%
14 | CC(Oc1ccc(Br)cc1)C(=O)N(Cc1nc(-c2ccccc2)no1)C(C)C (centres undefined) | 97%
15 | Cc1cccc(NC(=O)CN2C(=O)CSc3ccc(S(=O)(=O)N4CCCC4)cc32)c1C | 92%
16 | O=C1CN(C(=O)Cc2ccc(F)cc2)C(c2ccccc2)c2cc(Cl)ccc2N1 (centres undefined) | 127%
17 | COc1cccc(CNS(=O)(=O)c2cc(Br)cc3c2N(C(C)=O)C(C)C3)c1 (centres undefined) | 128%
18 | CCc1ccc2oc(-c3ccc(C)c(NC(=O)/C=C/c4ccco4)c3)nc2c1 | 83%
19 | CC(=O)Nc1ccc(C2Sc3ccccc3NC3=C2C(=O)c2ccccc23)cc1 (centres undefined) | 116%
20 | CCN(CC)CCCNc1cc(-c2ccccc2)nc(C)n1 | 65%
21 | CCOc1ccccc1NC(=O)c1sc2nc3n(c(=O)c2c1C)CCCCC3 | 45%
22 | COc1ccc(Cl)cc1NC(=O)c1sc2nc(-c3ccc(OC)c(OC)c3)ccc2c1N | 124%
23 | CCOc1ccc(N(CC(=O)OC)S(=O)(=O)c2ccc3c(c2)n(C)c(=O)c(=O)n3C)cc1 | 46% (active)
24 | CCOc1ccc(S(=O)(=O)N2Cc3ccccc3CC2C(=O)Nc2ccc(NC(C)=O)cc2)cc1 (centres undefined) | 69%
25 | NC(=O)c1cc(S(=O)(=O)NCC2CCC(C(=O)Nc3ccc(Cl)cc3)CC2)cs1 (centres undefined) | 66%
26 | COc1ccc(Cn2nnc3c(=O)[nH]c(C4CCN(C(=O)c5ccc(C)cc5)CC4)nc32)cc1OC | 24% (active)
27 | Cc1ccc(-c2cc(NC(=O)COc3c(C)cc(C)cc3C)on2)cc1 | 67%
28 | CCc1ccc(C2CC(=O)c3c([nH]c(C(=O)OCC4CCCCC4)c3C)C2)cc1 (centres undefined) | 89%
29 | CCC(C(=O)Nc1ccc(F)cc1F)n1nc(-c2ccccc2)c2c(c1=O)CCCC2 (centres undefined) | 38% (active)
